Results filed as inconclusive are left out. Active and inactive are the calls of the source. The call rests on the fitted dose curve; in most records, active means well fitted curve in the direction sought with a large enough effect; inconclusive means small, poorly fitted or top-dose-only effect, or another doubt; inactive means no such curve, though single readings can be large; an effect the other way counts as inactive or inconclusive.

The nature of test [1]: Quantitative High-Throughput drug screen in 47 multiple myeloma cell lines against the NCATS MIPE library collection: MMM1_PLB cell viability assay (AID 1918976). Further: nearly all actives have a fitted effect of over 35% in size. An outline of the steps: (§1)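 MIPE 4.0 approved/investigational drugs; 500 cells/well; 48 h 37 °C humidified 5% CO2; CTG luminescence readout; DMSO = 100%, media = 0% viability.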
The nature of test [2]: Quantitative High-Throughput drug screen in 47 multiple myeloma cell lines against the NCATS MIPE library collection: MM1S_ATCC cell viability assay (AID 1918980). Further: nearly all actives have a fitted effect of over 45% in size. In short, it runs like this: as §1
A short description of test [3]: Quantitative High-Throughput drug screen in 47 multiple myeloma cell lines against the NCATS MIPE library collection: LP1_DSMZ cell viability assay (AID 1918982). Further: nearly all actives have a fitted effect of over 35% in size. An outline of the steps:
as §1

Test [4] can be described thus: Quantitative High-Throughput drug screen in 47 multiple myeloma cell lines against the NCATS MIPE library collection: KMS34_JCRB cell viability assay (AID 1918985). Further: nearly all actives have a fitted effect of over 40% in size. In short, it runs like this: as §1
Test [5] in a line: Quantitative High-Throughput drug screen in 47 multiple myeloma cell lines against the NCATS MIPE library collection: MOLP8_DSMZ cell viability assay (AID 1918977). Further: nearly all actives have a fitted effect of over 45% in size. In short, it runs like this: as §1
A short description of test [6]: Quantitative High-Throughput drug screen in 47 multiple myeloma cell lines against the NCATS MIPE library collection: OCIMY7_PLB cell viability assay (AID 1918987). Further: nearly all actives have a fitted effect of over 65% in size. An outline of the steps: as §1
A short description of test [7]: Quantitative High-Throughput drug screen in 47 multiple myeloma cell lines against the NCATS MIPE library collection: KMS12PE_JCRB cell viability assay (AID 1918972). Further: nearly all actives have a fitted effect of over 30% in size. On viability: series mostly up to about 46 µM. An outline of the steps:
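Approved and investigational drugs from MIPE 4.0 were added by pin tool to 500 cells per well. After 48 hours at 37C, ATP-based CellTiter-Glo luminescence indicated remaining viability.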

Test [8] can be described thus: Quantitative High-Throughput drug screen in 47 multiple myeloma cell lines against the NCATS MIPE library collection: KMS26_JCRB cell viability assay (AID 1918975). Further: nearly all actives have a fitted effect of over 45% in size. In short, it runs like this: (§2)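 Steps: seed 500 cells per well; pin-transfer MIPE 4.0 library; incubate 48 h at 37C, 5% CO2, humidified; add CellTiter-Glo, 5 min room temperature; read luminescence.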
Test [9] in a line: Quantitative High-Throughput drug screen in 47 multiple myeloma cell lines against the NCATS MIPE library collection: NCIH929_DSMZ cell viability assay (AID 1918978). Further: nearly all actives have a fitted effect of over 35% in size. In short, it runs like this:
as §1

The nature of test [10]: Quantitative High-Throughput drug screen in 47 multiple myeloma cell lines against the NCATS MIPE library collection: OCIMY1_PLB cell viability assay (AID 1918979). Further: nearly all actives have a fitted effect of over 35% in size. On viability: series mostly up to about 46 µM. An outline of the steps:
as §1

A short description of test [11]: Quantitative High-Throughput drug screen in 47 multiple myeloma cell lines against the NCATS MIPE library collection: MM1R_ATCC cell viability assay (AID 1918981). Further: nearly all actives have a fitted effect of over 35% in size. An outline of the steps:
as §1

Test [12] in a line: Quantitative High-Throughput drug screen in 47 multiple myeloma cell lines against the NCATS MIPE library collection: KMS28PE_JCRB cell viability assay (AID 1918983). Further: nearly all actives have a fitted effect of over 35% in size. An outline of the steps:
as §1

Test [13] can be described thus: Quantitative High-Throughput drug screen in 47 multiple myeloma cell lines against the NCATS MIPE library collection: KMS27_JCRB cell viability assay (AID 1918970). Further: nearly all actives have a fitted effect of over 30% in size. An outline of the steps: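 CellTiter-Glo luminescence after 48 h drug exposure at 37 °C; 500 cells/well, 1536-well format, pin-tool compound addition; DMSO = 100%, media-only = 0% viability.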
Test [14] is described as follows: Quantitative High-Throughput drug screen in 47 multiple myeloma cell lines against the NCATS MIPE library collection: KMS12BM_JCRB cell viability assay (AID 1918971). Further: nearly all actives have a fitted effect of over 35% in size. An outline of the steps: as §2
Test [15] can be described thus: Quantitative High-Throughput drug screen in 47 multiple myeloma cell lines against the NCATS MIPE library collection: L363_DSMZ cell viability assay (AID 1918984). Further: nearly all actives have a fitted effect of over 40% in size. In short, it runs like this: as §1
Test [16] in a line: Quantitative High-Throughput drug screen in 47 multiple myeloma cell lines against the NCATS MIPE library collection: OCIMY5_PLB cell viability assay (AID 1918988). Further: nearly all actives have a fitted effect of over 65% in size. In short, it runs like this:
as §1

A short description of test [17]: Quantitative High-Throughput drug screen in 47 multiple myeloma cell lines against the NCATS MIPE library collection: KMS20_JCRB cell viability assay (AID 1918973). Further: nearly all actives have a fitted effect of over 45% in size. In short, it runs like this:
as §2
Potency means the concentration at half of the fitted maximal effect.

For the molecule `COc1cc2c(cc1OC)CN(CCc1ccc(NC(=O)c3cccc4c(=O)c5cccc(OC)c5[nH]c34)cc1)CC2`, the Potency in [1] was 20.9 µM (active); in test [2], 2.64 µM (active). Besides, the Potency result in test [3] and in test [4] was “inactive” throughout.

Turning to `O=C(c1cc(Cc2n[nH]c(=O)c3ccccc23)ccc1F)N1CCN(C(=O)C2CC2)CC1`, the Potency entry in [5] and in [4] was “inactive” in each case. Besides, the Potency is 23.5 µM (active) in [2] and 2.64 µM (active) in test [6].

In the case of `COCCNCCCn1c(C(=O)CF)c(-c2ccc(C)cc2)c2c(N)ncnc21`, the Potency result in test [7], in test [8], in test [9], in test [10] and in test [12] was “inactive” throughout. For the same molecule, the Potency in [11] was 2.64 µM (active); in test [3] it was 7.43 µM (active); in test [4] it was 16.6 µM (active).

For the molecule `Cc1cc2c(F)c(Oc3ncnn4cc(OC[C@@H](C)O)c(C)c34)ccc2[nH]1`, the Potency entry in [7] and in [10] was “inactive” throughout. Also, the Potency in [9] was 18.7 µM (active); in test [2], 16.6 µM (active); in test [12], 20.9 µM (active).

`COc1c(Cl)cc2c([nH]c3cnccc32)c1NC(=O)c1cccnc1C`: the Potency in test [13] was 11.8 µM (active); in [14] it was 14.8 µM (active); in test [7], 20.9 µM (active); in test [8] it was 13.2 µM (active); in [9], 0.743 µM (active); in [11], 14.8 µM (active). In addition, the Potency in [3] was 7.43 µM (active); in test [15], 0.743 µM (active); in test [4], 3.32 µM (active); in test [6], 2.09 µM (active); in test [16] it was 9.35 µM (active). For the same molecule, the Potency entry in test [5] and in test [10] was “inactive” in each case.

As to `CCc1cncnc1N1CCN(Cc2nc3ccc(C(F)(F)F)cc3[nH]2)CC1`, the Potency in test [13] was 7.43 µM (active); in [7], 2.09 µM (active); in test [8] it was 4.18 µM (active); in [2], 18.7 µM (active); in test [11], 18.7 µM (active); in [12] it was 20.9 µM (active). The results for the Potency in test [15], in test [6] and in [16] were 5.26 µM (active), 23.5 µM (active) and 23.5 µM (active), respectively. In test [10], the Potency entry is “inactive”.

As to `C#Cc1cccc(Nc2ncnc3cc(OCCOC)c(OCCOC)cc23)c1`, the Potency is 5.26 µM (active) in test [13]; 20.9 µM (active) in [14]; 2.09 µM (active) in test [7]; 7.43 µM (active) in test [9]; 9.35 µM (active) in [2]; 1.48 µM (active) in test [15]. In addition, the Potency in [4] is 11.8 µM (active); in test [6] it was 0.833 µM (active); in test [16] it was 5.9 µM (active). For the same molecule, the Potency result in test [10] was “inactive”.

Consider `CC1(C)Cc2c(-c3ccccc3)c(-c3ccc(Cl)cc3)c(CC(=O)O)n2C1`, for which the Potency in test [14] is 20.9 µM (active); in test [5], 20.9 µM (active); in [10] it was 23.5 µM (active); in [2] it was 26.4 µM (active).

In the case of `C[C@]1(c2nc3c(C(N)=O)cccc3[nH]2)CCCN1`, the Potency was 23.5 µM (active) in test [9], 4.69 µM (active) in test [2] and 5.26 µM (active) in [6]. In addition, the Potency entry in test [11] and in test [12] was “inactive” throughout.

With `CCCc1nn(C)c2c(=O)[nH]c(-c3cc(S(=O)(=O)N4CCN(C)CC4)ccc3OCC)nc12`, the Potency in test [14] is 11.8 µM (active); in [17], 18.7 µM (active); in test [1], 23.5 µM (active); in test [2], 20.9 µM (active); in test [16], 7.43 µM (active). The Potency entry in test [7] and in test [15] was “inactive” each time.

For the molecule `CCOC(=O)N[C@@H]1CC[C@@H]2[C@@H](C1)C[C@H]1C(=O)O[C@H](C)[C@H]1[C@@H]2C=Cc1ccc(-c2cccc(F)c2)cn1`, the Potency in test [13] is 18.7 µM (active); in test [14], 20.9 µM (active); in test [7], 14.8 µM (active); in test [11] it was 20.9 µM (active); in [16], 23.5 µM (active). Further, the Potency result in test [8] and in test [5] was “inactive” throughout.

Turning to `O=C1CCc2cc(OCCCCc3nnnn3C3CCCCC3)ccc2N1`, the Potency entry in test [13], in test [7], in test [8], in test [10], in test [11] and in [3] was “inactive” throughout. The Potency result in [15] was “inactive”.

With `CCOc1cc(C=C2C(=O)N(c3ccccc3)N=C2C)cc(Cl)c1OCC(=O)OC`, the Potency was 20.9 µM (active) in test [8]; 2.64 µM (active) in test [9]; 7.43 µM (active) in test [2]; 23.5 µM (active) in test [11]; 3.72 µM (active) in test [6]. For the same molecule, the Potency entry in test [5], in test [10] and in test [3] was “inactive” in each case.

Consider `COc1ccc2nc(S(=O)Cc3ncc(C)c(OC)c3C)[nH]c2c1` (stereo not drawn), for which the Potency result in [14], in test [17], in test [8], in [3] and in test [4] was “inactive” each time. For the same molecule, the Potency in [9] is 10.5 µM (active); in [2], 18.7 µM (active); in [6] it was 16.6 µM (active).

For `CC(C)(C)OC(=O)CN(Cc1ccc(Cl)cc1)Cc1ccc([N+](=O)[O-])s1`, the Potency result in test [13], in [7], in test [17], in test [9], in test [10] and in [11] was “inactive” in each case. In addition, the Potency in test [3] and in test [16] was 18.7 µM (active) throughout.

The record behind these values is PubChem BioAssay (NCATS).
